Hits are enriched below; roughly 12% of the tested compounds scored in any of these assays.
BAZ2B inh: inhibitors of human BAZ2B bromodomain; Potency, µM (highest dose often 114 µM), without a hit: top-dose activity change, negative = inhibition, hits mostly inhibitors; Q9UIF8; hit rate 4.4% among 360,000; AlphaScreen BAZ2B-H3K14Ac peptide displacement; also: % is scaled to controls: 0 for no effect and ±100 for the full control effect; nearly all actives have a fitted effect of over 60% in size
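AlphaScreen displacement: compounds (up to 110uM) incubated 30 min at room temperature with a preformed 50 nM BAZ2B/50 nM biotinylated H3K14Ac peptide complex in PBS pH 7.4 with Tween-20. Donor and acceptor beads at 10 ug/mL final added, 20 min light-protected before reading.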
L3MBTL1 inh: inhibitors of human L3MBTL1; Potency, µM (top dose mostly 57.1 µM), for the others: at the top dose activity, negative = inhibition, actives largely listed as inhibitors; hit rate 0.66% among 230,000; AlphaScreen L3MBTL1–H3K9me1 peptide binding; also: % is scaled to controls: 0 for no effect and ±100 for the full control effect; nearly all actives have a fitted effect of over 60% in size
Target sequence (Q9Y468 whole entry, looked up): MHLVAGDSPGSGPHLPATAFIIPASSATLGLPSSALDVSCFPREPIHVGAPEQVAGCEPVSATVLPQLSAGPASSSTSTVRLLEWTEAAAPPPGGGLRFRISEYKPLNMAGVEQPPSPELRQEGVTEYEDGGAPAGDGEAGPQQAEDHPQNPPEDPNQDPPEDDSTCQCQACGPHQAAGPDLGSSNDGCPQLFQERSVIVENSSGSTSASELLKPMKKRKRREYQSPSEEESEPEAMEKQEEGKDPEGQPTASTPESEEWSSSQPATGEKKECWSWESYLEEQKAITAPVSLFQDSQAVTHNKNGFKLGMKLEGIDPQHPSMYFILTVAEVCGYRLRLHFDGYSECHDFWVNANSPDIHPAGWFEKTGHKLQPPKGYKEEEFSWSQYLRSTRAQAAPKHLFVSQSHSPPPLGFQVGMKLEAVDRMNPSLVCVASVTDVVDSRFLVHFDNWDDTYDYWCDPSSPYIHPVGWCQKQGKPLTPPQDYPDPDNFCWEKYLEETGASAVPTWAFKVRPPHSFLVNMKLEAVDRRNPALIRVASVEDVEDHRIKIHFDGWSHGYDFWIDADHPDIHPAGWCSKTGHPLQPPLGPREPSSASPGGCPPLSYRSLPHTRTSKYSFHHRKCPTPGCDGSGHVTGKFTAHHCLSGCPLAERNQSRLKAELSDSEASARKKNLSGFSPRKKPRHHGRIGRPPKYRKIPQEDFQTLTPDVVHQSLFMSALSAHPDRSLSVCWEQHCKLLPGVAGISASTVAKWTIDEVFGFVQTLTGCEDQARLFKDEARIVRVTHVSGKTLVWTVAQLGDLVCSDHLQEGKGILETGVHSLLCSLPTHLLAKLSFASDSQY
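L3MBTL1 50 nM + b-AHA-H3(1-15)K9me1 75 nM, 30 min RT; compound added, 30 min RT; streptavidin donor/Ni-chelate acceptor beads 10 ug/mL each final, 30 min RT dark; AlphaScreen read.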
HP1b binding inh: inhibitors of HP1-beta chromodomain binding to methylated histone tails | AlphaScreen HP1-beta / biotin-H3K9me3 peptide binding | hit rate 0.56% among 390,000 | P83916 | Potency, µM (doses to about 114 µM), inactives show at the top dose activity change, negative = inhibition, actives largely listed as inhibitors; also: nearly all actives have a fitted effect of over 70% in size
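AlphaScreen: HP1-beta (50 nM) preformed 30 min with biotin-H3(1-18)K9me3 peptide (50 nM) in PBS pH 7.4, 0.01% Tween-20. Compound added for 30 min at RT, then streptavidin donor/nickel chelate acceptor beads (10 ug/mL) for 30 min.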
Sfp PPTase inh: blocks B. subtilis Sfp PPTase activity | Biochemical Sfp PPTase activity, qHTS | Potency, µM, for inactives: largest response in the series, negative = inhibition, most hits filed as inhibitors | hit rate 3.5% among 310,000 | AID 1490;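 also: the enzyme is Sfp with the accession as filed and its product quenches rhodamine fluorescence; 0% = enzyme reaction without inhibitor and -100% = no enzyme wells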
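With Hepes-Na pH 7.6 buffer containing 10 mM MgCl2, Sfp (15 nM) modified BHQ-2-YbbR (12.5 uM) using rhodamine-CoA (5 uM). Two reads 30 minutes apart at 525/598 nm yielded each well's rate.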
G9a inh: G9a (human) methyltransferase inhibition; Q96KQ7; G9a H3K9 monomethylation, AlphaScreen, 2 h; Potency, µM (top dose mostly 102 µM), for the others: at the highest dose activity, negative = inhibition, hits mostly inhibitors; hit rate 8.8% among 350,000; also: % is scaled to controls: 0 for no effect and ±100 for the full control effect; nearly all actives have a fitted effect of over 75% in size
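Quantitative HTS format: methyltransferase activity on a biotin-tagged H3K9 peptide is measured by AlphaScreen, using a rabbit anti-monomethyl-H3K9 antibody with streptavidin donor and anti-IgG acceptor beads. Final levels are 20 nM enzyme, 500 nM peptide, 20 uM SAM; 2 h RT.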
JMJD2A Tudor: inhibitors of human JMJD2A Tudor domain. O75164. AlphaScreen JMJD2A-Tudor / H3K4me3 peptide binding. Potency, µM (titrated, usually from 114 µM), inactives show at the highest dose activity change, negative = inhibition, usual class: inhibitors. hit rate 4.4% among 390,000; also: % is scaled to controls: 0 for no effect and ±100 for the full control effect; nearly all actives have a fitted effect of over 50% in size
Active calls of the source: *; [ ] = dose if it differs, or a comment. Calls follow the shape of the dose curve; as a rule, active = well fitted curve in the direction sought with a large enough effect; inconclusive = small, poorly fitted or top-dose-only effect, or another doubt; inactive = no such curve, though single readings can be large; an effect the other way counts as inactive or inconclusive. Potency is read from the fitted curve at half-maximal effect.

For COc1cc(NC(=O)Cn2c(=O)n(-c3ccccc3)c(=O)c3c4c(sc32)CCCC4)cc(OC)c1 the results were BAZ2B inh 1%, HP1b binding inh 28%, G9a inh 4%[59 µM] and JMJD2A Tudor 3%.
`CS(=O)(=O)N(Cc1cccc(CN(C(C(=O)O)c2ccccc2)S(C)(=O)=O)c1)C(C(=O)O)c1ccccc1` (stereo not given) gave BAZ2B inh inconclusive, L3MBTL1 inh 9%, HP1b binding inh 36%, Sfp PPTase inh inconclusive, G9a inh 32µM* and JMJD2A Tudor -31%.
For Cn1cccc1/C=C1\CCc2ccccc2C1=O the results were BAZ2B inh 40µM*, HP1b binding inh inconclusive, Sfp PPTase inh 4%, G9a inh inconclusive and JMJD2A Tudor 45µM*.
`Cc1ccc(NC(=O)C(=O)NCC(c2ccc3c(c2)OCO3)N2CCN(C)CC2)c(C)c1` (stereo not given) gave BAZ2B inh -2%, HP1b binding inh 7%[57 µM], G9a inh -3%[59 µM] and JMJD2A Tudor -13%.
For CCOC(=O)c1ccccc1NC(=O)CN(c1cc(C(F)(F)F)ccc1Cl)S(C)(=O)=O the results were BAZ2B inh -1%, HP1b binding inh 36%, G9a inh 1%[59 µM] and JMJD2A Tudor -1%.
For O=C(Cn1c(-c2ccccc2)noc1=O)Nc1ccc(N2CCCCCC2)cc1 the results were BAZ2B inh 22µM*, L3MBTL1 inh inconclusive, HP1b binding inh inconclusive, Sfp PPTase inh 11%, G9a inh inconclusive and JMJD2A Tudor 22µM*.
Screening Cc1cc(C)c2c(CC(=O)N(Cc3ccccc3)C3CCS(=O)(=O)C3)coc2c1 (stereo not given) returned BAZ2B inh -22%, HP1b binding inh 28%, G9a inh -22%[59 µM] and JMJD2A Tudor -22%.
Screening Cc1cccc(CN2CC34CCC(CC3S2(=O)=O)O4)c1 (stereo not given) returned HP1b binding inh 9%, Sfp PPTase inh -20% and JMJD2A Tudor -11%.
Screening COc1cc(/C=C/CN2CCN(Cc3ccc(C)o3)C(CCO)C2)ccc1O (stereo not given) returned BAZ2B inh -24%, L3MBTL1 inh -14%, HP1b binding inh -14%, Sfp PPTase inh 2%, G9a inh 79µM* and JMJD2A Tudor -20%.
CC1(C)Cc2c(c(N3CCOCC3)nc3sc4c(NCc5ccccc5)nnnc4c23)CS1 was read as BAZ2B inh -22%, HP1b binding inh 2%, Sfp PPTase inh 1%, G9a inh -46%[59 µM] and JMJD2A Tudor -10%.
`CCOC(=O)c1[nH]c2ccccc2c1NC(=O)c1ccccc1F` gave BAZ2B inh -3%, HP1b binding inh 15%, G9a inh -29%[59 µM] and JMJD2A Tudor -10%.
For CCN1CCN(c2ccc(S(=O)(=O)N3CCCCC3)cc2NC(=O)c2ccc(C)o2)CC1 the results were BAZ2B inh -7%, L3MBTL1 inh -3%, HP1b binding inh -6%, G9a inh 40µM* and JMJD2A Tudor -23%.
COc1ccc(NC(=O)c2ccco2)cc1NC(=O)COc1ccc(Cl)c(C)c1 was read as BAZ2B inh 3%, HP1b binding inh 32%, G9a inh 12%[59 µM] and JMJD2A Tudor -2%.
C/C(=N\NC(=O)c1c[nH]c2ccccc12)c1ccc(C)o1 was read as BAZ2B inh -8%, HP1b binding inh 39%, Sfp PPTase inh -5%, G9a inh -6% and JMJD2A Tudor -18%.
`O=C(NNC(=O)c1cccc(Br)c1)Nc1ccc(Cl)cc1` gave BAZ2B inh -10%, L3MBTL1 inh -6%, HP1b binding inh inconclusive, Sfp PPTase inh 18%, G9a inh 0% and JMJD2A Tudor 13µM*.
C#CCOCCOCCOCCNc1nc(N2CCN(C(=O)[C@H](CCCN=C(N)N)n3cc(C(N)[C@@H](C)CC)nn3)CC2)nc(N2CCN(C(=O)[C@H](CCC(=O)O)n3cc([C@@H](N)CO)nn3)CC2)n1 (stereo not given in full) was read as L3MBTL1 inh -1%, HP1b binding inh 3% and JMJD2A Tudor 25µM*.
Fc1ccccc1-c1nc(N2CCN(c3cccc(Cl)c3)CC2)c2ccccc2n1 was read as BAZ2B inh 3%, HP1b binding inh 43%, G9a inh 5%[59 µM] and JMJD2A Tudor 6%.
For Cc1cc(Cl)c(S(=O)(=O)NC2CCCCC2)cc1OCC(=O)Nc1nncs1 the results were BAZ2B inh -18%, L3MBTL1 inh -17%[11.4 µM], HP1b binding inh 17%, Sfp PPTase inh -3%, G9a inh 18µM* and JMJD2A Tudor -3%.
`COc1cc2nc(SCC(=O)Nc3ccccc3C)n3nc(CCn4c(C)nc5ccccc54)nc3c2cc1OC` gave HP1b binding inh 20%, G9a inh inconclusive and JMJD2A Tudor inconclusive.
COc1ccc(-c2nn(-c3cccc(F)c3)c3c2cnc2cc(OC)c(OC)cc23)cc1 was read as BAZ2B inh -8%, HP1b binding inh 21%, G9a inh 28%[59 µM] and JMJD2A Tudor -9%.
For CCN(C(=O)CSc1nncs1)c1c(N)n(Cc2ccccc2)c(=O)[nH]c1=O the results were BAZ2B inh -19%, L3MBTL1 inh 5%, HP1b binding inh 53%, Sfp PPTase inh 6%, G9a inh 14µM* and JMJD2A Tudor -11%.
`O=C(N/N=C/c1ccncc1)c1cccs1` gave BAZ2B inh -1%, HP1b binding inh 11%, Sfp PPTase inh 17%, G9a inh 11% and JMJD2A Tudor -14%.
CCOc1cc(C2Nc3ccccc3C(=O)N2c2ccccc2)ccc1O (stereo not given) was read as BAZ2B inh -5%, L3MBTL1 inh 3%, HP1b binding inh 18%, Sfp PPTase inh 7%, G9a inh 20% and JMJD2A Tudor -1%.
For CCOc1ccc(NC(=O)N2CCN(C(=O)c3nsc4ccccc34)CC2)cc1 the results were BAZ2B inh -3%, HP1b binding inh 26%[57 µM], G9a inh -22%[59 µM] and JMJD2A Tudor 5%.
For CN(CCOc1ccccc1)CC(=O)Nc1ccc(Cl)c(S(=O)(=O)N(C)C)c1 the results were L3MBTL1 inh -2%, HP1b binding inh -7%, Sfp PPTase inh 56µM*, G9a inh 8.9µM* and JMJD2A Tudor 2.8µM*.
Screening COc1ccc(C2(CNC(=O)/C=C\c3ccco3)CCCC2)cc1OC returned BAZ2B inh -34%, L3MBTL1 inh -17%, HP1b binding inh 14%, Sfp PPTase inh 18µM*, G9a inh 13µM* and JMJD2A Tudor -26%.
For CCOC(=O)c1c(C)n(C)c2ccc(O)c(CN(C)C)c12 the results were BAZ2B inh -35%, L3MBTL1 inh -2%, HP1b binding inh -5%, Sfp PPTase inh -19%, G9a inh inconclusive and JMJD2A Tudor -27%.
CCOc1ccc(C(=O)c2cn(CC(=O)Nc3ccc(C)c(C)c3)c3ccc(OCC)cc3c2=O)cc1 was read as BAZ2B inh 3%, HP1b binding inh 38%, G9a inh 5%[59 µM] and JMJD2A Tudor 1%.
